The results in this text go back to PubChem BioAssay AID2283234 (EPA ToxCast).

Results filed as inconclusive are left out. Activity calls are given as the source filed them. The calls were made as follows: active = hit-call score of the fitted dose curve at least 0.9, where 1 is the maximum; inconclusive = response in the unintended direction; inactive = score below 0.9.

The target in the test is human Dual Specificity Styrosine-Phosphorylation-Regulated Kinase 1A (DYRK1a), DYRK1A (gene 1859) (UniProt Q13627). The test can be described thus: NVS_ENZ_hDYRK1a: NovaScreen (NVS) Enzymatic Assay for human Dual Specificity Styrosine-Phosphorylation-Regulated Kinase 1A (DYRK1a). The procedure: NVS_ENZ_hDYRK1a is a biochemical, single-readout assay that uses extracted gene-proteins in a cell-free assay. Measurements were taken 1 hour after chemical dosing in a 96-well plate.NVS_ENZ_hDYRK1a is one of one assay component(s) measured or calculated from the NVS_ENZ_hDYRK1a assay. It is designed to make measurements of enzyme activity, a form of enzyme reporter, as detected with fluorescence intensity signals by Fluorescence and electrophoretic mobility shift technology.Data from the assay component NVS_ENZ_hDYRK1a was analyzed into 1 assay endpoint. This assay endpoint, NVS_ENZ_hDYRK1a, was analyzed in the positive analysis fitting direction relative to DMSO as the negative control and baseline of activity. Using a type of enzyme reporter, loss-of-signal activity can be used to understand changes in the enzymatic activity as they relate to the gene DYRK1A. Furthermore, this assay endpoint can be referred to as a primary readout, because this assay has produced multiple assay endpoints where this one serves a enzymatic activity function. To generalize the intended target to other relatable targets, this assay endpoint is annotated to the kinase intended target family, where the subfamily is dual-specific kinase.
Binding assays used specific radioligands (tritiated, iodinated) with non-radioactive competitive displacement ligands in agonist or antagonist protocols (as indicated) and various reference compounds and inhibitors to titrate specific binding to receptors and transporters. Most enzyme assays (CYPs, kinases, phosphatases, proteases, HDACs) used recombinant protein and specific substrates (fluorescence mostly, some colorimetric and radioactive) and inhibitors, followed by a biochemical separation of substrate and product. All assays for the biochemical HTS were initially run in duplicate at a single concentration (10 uM for CYP450 assays and 25 uM for all others). […] Each assay was run with positive and negative controls, and concurrent controls on every plate. The follow-up (secondary) screen tested active chemical-pairs in concentration series, as well as a few additional assays not tested in the primary screen, some selected negative inactives, and several cases re-run in the concentration series for confirmatory purposes.

As to `N#CSCSc1nc2ccccc2s1`, the molecule was classed as inactive.
Still for that read-out and setting: for `CC(C)(C)[C@@H](O)[C@@H](Cc1ccc(Cl)cc1)n1cncn1` the value was “inactive”.
Consider `O=C(O)C1(C(=O)Nc2ccc(Cl)cc2Cl)CC1`, for which the AC50 is 5.11 µM (active).
For the molecule `S=C([S-])NCCNC(=S)[S-].[Mn+2]`, the AC50 is 6.02 µM (active).
Consider `S=C(S)NCCNC(=S)S.[Mn+2].[S-]C([S-])=NCCN=C([S-])[S-].[Zn+2]`, for which the half-maximal activity concentration (AC50) was 1.39 µM (active).
